This note sets out measurements from PubChem BioAssay.

Assay [1] concerns TRPC4 beta (transient receptor potential cation channel C4), mouse. Briefly: TRPC4 cation channel opening, retest – cell-based, Fluo4 calcium, HEK293 TRPC4beta/mu-opioid, duplicates, 10 µM, confirmation (AID 2426).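 For activation: percent rise of integrated ratio over buffer wells lacking compound which define 0%.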 The settings on record: Fluo4 calcium fluorescence, at 10 µM; hits give high values.
The subject of assay [2] is transient receptor potential cation channel C4 beta (TRPC4), mouse. Description: TRPC4 cation channel opening, second retest – cell-based, second round, Fluo4, HEK293 TRPC4beta/mu-opioid, 1 µM, confirmation (AID 2461;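 active = primary screen active and over 50% activation in each of two duplicate runs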;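 for activation: 0% = wells without test compound as baseline of integrated fluorescence ratio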). The following applies: Fluo4 calcium fluorescence, at 1 µM; hits give high values.
Assay [3] has as its system TRPC4 (transient receptor potential cation channel C4 beta), mouse. Briefly: potentiation of DAMGO EC20 TRPC4 response – cell-based, second round, Fluo-4, HEK293 TRPC4beta/mu-opioid, 1 µM, confirmation (AID 2554;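 active = primary screen hit whose fluorescence ratio, in both repeats, exceeds the weak agonist control mean by 3 SD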). The settings on record: DAMGO EC20, Fluo-4 calcium flux, at 1 µM; hits give high values. On the technique in general: Calcium flux is commonly read through the fluorescence of an indicator in the cells.

The subject of assay [4] is TRPC4 beta (transient receptor potential cation channel C4), mouse. Briefly: potentiation of DAMGO EC20 TRPC4 response – cell-based, Fluo-4, HEK293 TRPC4beta/mu-opioid, confirmation (AID 2555;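 active = primary screen hit whose calcium fluorescence ratio, in both repeats, exceeds the weak agonist control mean by 3 SD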). The settings on record: DAMGO EC20, Fluo-4 calcium flux, at 10 µM; hits give high values.
Assay [5] addresses Short transient receptor potential channel 4 (Mus musculus) (UniProt Q9QUQ5). Briefly: blockers of DAMGO-evoked TRPC4 calcium flux – cell-based, Fluo4, HEK293 TRPC4beta/mu-opioid, confirmation (AID 2636;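 active = calcium signal cut by more than 3 SD below the full-agonist control yet still positive, in both repeats and the earlier primary screen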). The following applies: at 10 µM; hits give high values.
For assay [6] the target is unchanged. Briefly: blockers of DAMGO-evoked TRPC4 calcium flux – cell-based, second round, Fluo4, HEK293 TRPC4beta/mu-opioid, 1 µM, confirmation (AID 2637;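 active = calcium signal ratio cut to more than 3 SD under the fully stimulated control mean yet still positive, in both repeats and the primary screen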). The settings on record: at 1 µM; hits give high values.
For assay [7] the target is unchanged. Description: potentiation of DAMGO-evoked TRPC4 calcium signal – cell-based, HEK293 TRPC4/mu-opioid, Fluo-4 calcium, EC20 DAMGO, dose response (AID 434941;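 active = earlier screen potentiator hit that boosts the TRPC4 ion channel at some dose, with a dose response; inactive = no potentiation, no dose response, or not a prior hit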;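 note: calcium entry triggered by an EC20 dose of DAMGO at the co-expressed mu-opioid receptor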).
Assay [8] has the same target. Description: block of DAMGO-driven TRPC4 calcium entry – cell-based, HEK293 TRPC4/mu-opioid, Fluo-4 calcium, dose response (AID 434942;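 active = primary screen inhibitor hit that blocks the TRPC4 channel at some tested dose, yielding a dose curve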).
Assay [9] addresses Short transient receptor potential channel 6 (Mus musculus) (UniProt Q61143). Description: TRPC6 blockade by TRPC4 inhibitor hits – cell-based, HEK293, membrane potential dye, duplicate, selectivity assay for TRPC4 inhibitor project, confirmation (AID 434948;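 active = active in primary screen and both duplicates, each dropping signal beyond three positive-control SD with fluorescence still positive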). The following applies: HEK293 TRPC6, membrane potential dye fluorescence, at 10 µM, stimulated with maximal-effect acetylcholine; hits give high values.

Assay [10] shares this target. Description: TRPC6 opening by TRPC4 activator hits – cell-based, HEK293, membrane potential dye, duplicate, selectivity assay for TRPC4 activator project, confirmation (AID 434950;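 active = membrane potential signal rise above negative control mean plus 3 SD in both duplicates, also active in the earlier TRPC4 screen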;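 for activation: 0% = buffer only wells and 100% = acetylcholine maximal-effect wells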). The following applies: HEK293 TRPC6, membrane potential fluorescence, at 10 µM; activation: hits give high values; outcome: activation.
Assay [11] shares this target. Description: positive modulators of mouse TRPC6 channel – HEK293 cells, membrane potential dye, duplicate, selectivity assay for TRPC4 potentiator project, confirmation (AID 434952;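 active = compound raising the membrane signal above positive-control mean plus 3 SD in both repeats, and a primary screen hit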). The following applies: HEK293 TRPC6, membrane potential dye fluorescence, at 10 µM, maximal acetylcholine added after compound; hits give high values.
For assay [12], the target named is Short transient receptor potential channel 4 (Mus musculus) (UniProt Q9QUQ5). Briefly: calcium flux activators in TRPC4/5HT1a cells, counter-screen for TRPC4 activator project, cell-based, second counter screen, HEK293 TRPC4/5HT1a, Fluo-4 (AID 434977;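 active = calcium signal rise above buffer-control mean plus 5 SD in both duplicates, and also a hit in the primary screen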;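 for activation: plate controls were assay buffer for no effect and maximal serotonin response for full effect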). The following applies: Fluo-4 calcium flux, at 10 µM; hits give high values.
Chain of Short transient receptor potential channel 4 (Mus musculus) (Q9QUQ5 whole entry, looked up): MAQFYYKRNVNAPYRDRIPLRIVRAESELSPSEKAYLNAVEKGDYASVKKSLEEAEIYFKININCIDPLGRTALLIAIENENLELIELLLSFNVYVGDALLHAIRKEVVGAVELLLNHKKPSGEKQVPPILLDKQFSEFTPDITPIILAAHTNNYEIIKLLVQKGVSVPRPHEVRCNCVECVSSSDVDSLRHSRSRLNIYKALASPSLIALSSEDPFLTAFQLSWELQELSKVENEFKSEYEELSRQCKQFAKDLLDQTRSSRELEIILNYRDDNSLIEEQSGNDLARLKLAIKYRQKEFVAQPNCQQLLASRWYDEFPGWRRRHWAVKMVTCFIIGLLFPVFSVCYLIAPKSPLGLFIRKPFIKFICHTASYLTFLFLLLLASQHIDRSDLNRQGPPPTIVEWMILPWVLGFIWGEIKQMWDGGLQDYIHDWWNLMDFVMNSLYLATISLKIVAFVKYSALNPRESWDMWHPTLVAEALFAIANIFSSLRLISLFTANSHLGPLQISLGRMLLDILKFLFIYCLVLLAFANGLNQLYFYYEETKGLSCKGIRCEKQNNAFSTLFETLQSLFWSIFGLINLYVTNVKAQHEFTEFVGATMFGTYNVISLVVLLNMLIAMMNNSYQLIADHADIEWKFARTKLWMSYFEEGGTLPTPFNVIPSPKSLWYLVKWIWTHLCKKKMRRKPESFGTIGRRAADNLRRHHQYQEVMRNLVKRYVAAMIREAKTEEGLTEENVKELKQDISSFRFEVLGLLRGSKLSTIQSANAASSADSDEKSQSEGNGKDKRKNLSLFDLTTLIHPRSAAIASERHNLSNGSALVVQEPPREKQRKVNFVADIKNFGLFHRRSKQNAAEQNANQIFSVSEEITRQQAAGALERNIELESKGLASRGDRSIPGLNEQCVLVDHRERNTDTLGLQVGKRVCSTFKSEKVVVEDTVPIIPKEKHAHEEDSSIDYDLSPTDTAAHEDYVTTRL
The nature of assay [13]: serotonin-gated TRPC4 signal block – cell-based, second counter screen, HEK293 TRPC4/5HT1a, Fluo-4, counter-screen for TRPC4 inhibitor project, confirmation (AID 434978;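 active = primary screen active whose calcium signal fell more than 3 SD beyond the full-serotonin control mean in both duplicate plates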;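 note: serotonin given first at submaximal then at maximal dose after compound preincubation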). The settings on record: Fluo-4 calcium flux, at 10 µM, serotonin added to trigger calcium flux; hits give high values. For orientation: The purpose of a counterscreen is to sort out artefacts and off-target activity.

Assay [14] deals with TRPC4 (mouse), co-expressed with 5HT1a in HEK293. Description: enhancement of serotonin-evoked TRPC4 response – cell-based, second counter screen, HEK293 TRPC4/5HT1a, Fluo-4, counter-screen for TRPC4 potentiator project, confirmation (AID 434979;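 active = signal rise over 3 SD above mean of control wells given weak agonist, in both repeats and first screen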). The settings on record: Fluo-4 calcium flux, at 10 µM, serotonin added at its EC20 dose; hits give high values.
Assay [15] in a line: nonspecific calcium rise without TRPC4 – cell-based, HEK293 mu-opioid receptor line, counter-screen for TRPC4 activator project, confirmation (AID 449723;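 active = hit in primary screen, with calcium signal over 5 SD above buffer well mean in both duplicates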;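 note: counter screen cells carry the mu-opioid receptor alone and lack TRPC4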). The following applies: HEK293 mu-opioid cells, Fluo-4 calcium fluorescence, at 10 µM; hits give high values.
Assay [16] is described as follows: nonspecific potentiation of DAMGO calcium response – cell-based, HEK293 mu-opioid receptor line, counter-screen for TRPC4 allosteric potentiator project, confirmation (AID 449724;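 active = calcium signal rise more than 3 SD above the low-dose agonist control mean, in both duplicate plates and the primary screen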;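 note: HEK293 cells carrying mu-opioid receptor only with no TRPC4 channel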). The following applies: HEK293 mu-opioid receptor cells, Fluo-4 calcium flux, at 10 µM, compound added before EC20 DAMGO stimulus; hits give high values.

Structures are written as SMILES. For part of these data: Measured potencies and affinities stand elsewhere. Active and inactive are the calls of the source.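 Rule for the calls, unless noted: active = fluorescence ratio normalized to control raised more than 50% in primary screen plus both repeat runs; inactive = the rest.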

Chain of Short transient receptor potential channel 6 (Mus musculus) (Q61143 whole entry, looked up): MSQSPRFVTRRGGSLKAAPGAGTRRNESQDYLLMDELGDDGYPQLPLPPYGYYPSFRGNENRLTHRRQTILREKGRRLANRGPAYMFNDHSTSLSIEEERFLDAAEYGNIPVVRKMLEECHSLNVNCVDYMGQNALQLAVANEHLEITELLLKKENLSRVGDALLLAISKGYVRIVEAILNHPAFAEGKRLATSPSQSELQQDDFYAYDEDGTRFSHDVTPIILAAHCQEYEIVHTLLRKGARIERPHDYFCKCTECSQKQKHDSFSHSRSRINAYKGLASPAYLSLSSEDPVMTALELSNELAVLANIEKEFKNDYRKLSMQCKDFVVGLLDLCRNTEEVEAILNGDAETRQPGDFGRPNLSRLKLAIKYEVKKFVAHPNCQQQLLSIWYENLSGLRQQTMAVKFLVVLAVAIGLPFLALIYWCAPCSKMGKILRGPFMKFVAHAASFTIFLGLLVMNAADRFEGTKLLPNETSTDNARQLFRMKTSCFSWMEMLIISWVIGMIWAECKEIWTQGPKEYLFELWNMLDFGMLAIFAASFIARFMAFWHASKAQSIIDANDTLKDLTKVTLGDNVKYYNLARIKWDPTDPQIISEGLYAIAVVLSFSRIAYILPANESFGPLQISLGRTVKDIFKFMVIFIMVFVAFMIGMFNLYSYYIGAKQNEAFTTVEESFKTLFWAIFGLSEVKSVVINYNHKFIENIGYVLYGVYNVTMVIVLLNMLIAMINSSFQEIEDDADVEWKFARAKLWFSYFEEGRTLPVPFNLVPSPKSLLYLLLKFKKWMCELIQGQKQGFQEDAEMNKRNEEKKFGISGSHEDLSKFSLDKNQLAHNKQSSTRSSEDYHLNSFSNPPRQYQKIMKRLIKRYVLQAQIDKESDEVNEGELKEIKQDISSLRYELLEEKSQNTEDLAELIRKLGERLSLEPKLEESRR

Regarding `CCOC(=O)C1(CCOc2ccccc2)CCN(Cc2cnc(C)s2)CC1`, the figures for the activation in [1], in assay [10] and in assay [12] were 66% (active), 59.5% (active) and 5.79% (active), respectively. In addition, the outcome in assay [2], in [3], in assay [4], in assay [5], in assay [6] and in assay [7] was inactive. Further, the outcome in assay [8], in assay [9], in assay [11], in assay [13], in [14] and in assay [15] was inactive. Further, the result in [16] was inactive.

Turning to `COc1cc(C(=O)NC(=S)NNC(=O)[C@H]2C[C@@H]2c2ccccc2)cc(OC)c1OC`, the activation in assay [1] is 59% (active); in assay [10] it was 34% (active); in assay [12], 63.3% (active); in assay [15], 13.1% (active). Besides, the result in assay [2], in assay [3], in assay [4], in assay [5], in assay [6] and in [7] was inactive. In addition, the result in [8], in assay [9], in [11], in [13], in [14] and in [16] was inactive.

For `O=C(NCCCN1CCN(CCCNC(=O)c2ccc3c(c2)OCO3)CC1)c1ccc2c(c1)OCO2`, the activation in assay [1] is 112% (active); in assay [2] it was 76% (active); in [12], 37.2% (active). For the same compound, the outcome in assay [3], in assay [4], in assay [5], in [6], in assay [7] and in assay [8] was inactive. Also, the call in assay [9], in assay [10], in [11], in [13], in assay [14] and in assay [15] was inactive. Moreover, the result in [16] was inactive.

In the case of `CCn1c(N2CCN(Cc3ccc([N+](=O)[O-])cc3)CC2)nc2ccccc21`, the activation in assay [1] is 100% (active); in [2], 83% (active); in assay [12], 22% (active). In addition, the result in assay [3], in [4], in assay [5], in assay [6], in assay [7] and in assay [8] was inactive. The result in assay [9], in [10], in assay [11], in assay [13], in assay [15] and in assay [16] was inactive. Besides, in [14], the potentiation was 18.3% (active).

Take `Cc1cc(NC(=O)CN2CCc3ccccc3C2)nc2c1c(=O)oc1ccccc12`: the outcome in assay [1], in assay [2], in assay [3], in assay [4], in assay [5] and in [6] was inactive. Further, the outcome in assay [7], in assay [8], in assay [9], in assay [10], in assay [11] and in assay [12] was inactive. The outcome in [13], in [14], in assay [15] and in assay [16] was inactive.

Regarding `CC1CC(C)CN(CCCNC(=O)c2nn(C)c3c2CS(=O)(=O)c2ccccc2-3)C1` (stereo not given), the activation in assay [1] was 112% (active); in [2], 72% (active); in [10] it was 40.5% (active); in assay [12], 43.2% (active). Also, the result in [3], in assay [4], in [5], in [6], in assay [7] and in [8] was inactive. Also, the outcome in assay [9], in assay [11], in assay [13], in [14], in assay [15] and in [16] was inactive.

As for `CN(C)C(CNC(=O)c1cnc(Cl)c(Cl)c1)c1ccccc1` (stereo not given), the figures for the activation in assay [1], in assay [2] and in assay [10] were 169% (active), 151% (active) and 30.5% (active), respectively. For the same compound, the result in [3], in assay [4], in assay [5], in assay [6], in assay [7] and in assay [8] was inactive. Further, the compound was classed as inactive in [9], in [11], in [12], in assay [13], in [14] and in assay [15]. The outcome in [16] was inactive.

Regarding `O=C(NCCc1ccccn1)c1ccc(OC2CCN(CCc3ccccc3)CC2)cc1`, the activation was 76% (active) in [1] and 44.5% (active) in [10]. Also, the result in assay [2], in assay [3], in assay [4], in assay [5], in assay [6] and in assay [7] was inactive. In addition, the outcome in assay [8], in assay [9], in assay [11], in assay [12], in assay [13] and in [14] was inactive. Moreover, the outcome in assay [15] and in assay [16] was inactive.

Turning to `CCOC(=O)C1(CCc2ccccc2)CCN(Cc2c(O)cccc2OC)CC1`, the activation is 83% (active) in assay [1] and 92.5% (active) in assay [10]. Besides, the outcome in assay [2], in [3], in assay [4], in [5], in assay [6] and in assay [7] was inactive. For the same compound, the result in assay [8], in assay [9], in assay [11], in assay [12], in [13] and in assay [14] was inactive. Further, the result in assay [15] and in assay [16] was inactive.

As to `CN(C)C(CNC(=S)Nc1ccccc1)c1cccnc1` (stereo not given), the values for the activation in assay [1], in [2] and in assay [10] were 76% (active), 82% (active) and 36% (active), respectively. The outcome in assay [3], in assay [4], in [5], in assay [6], in assay [7] and in assay [8] was inactive. The result in [9], in assay [11], in [12], in assay [13], in [14] and in assay [15] was inactive. In assay [16], the result was inactive.

As to `CCOc1ccccc1CN1CCNC(=O)C1CC(=O)NCCc1ccccn1` (stereo not given), the result in assay [1], in assay [2], in assay [3], in [4], in assay [5] and in assay [6] was inactive. Moreover, the result in assay [7], in assay [8], in assay [9], in assay [11], in [13] and in [14] was inactive. Also, the outcome in assay [15] and in assay [16] was inactive. The activation in assay [10] was 23.5% (active); in assay [12], 17.3% (active).

For `CCOC(=O)C1(Cc2cccc(F)c2)CCN(Cc2cnc(C)s2)CC1`, the result in [1], in assay [2], in [3], in assay [4], in assay [5] and in assay [6] was inactive. Also, the result in assay [7], in assay [8], in assay [9], in assay [11], in assay [12] and in assay [13] was inactive. In addition, the outcome in assay [14], in assay [15] and in assay [16] was inactive. The activation in [10] is 44% (active).

Consider `O=C(Nc1nnc(-c2ccccc2Cl)o1)c1nc2ccccc2s1`, for which the activation was 143% (active) in [1], 91.4% (active) in assay [12] and 30.2% (active) in [15]. Also, the outcome in [2], in assay [3], in [4], in assay [5], in [6] and in assay [7] was inactive. Also, the result in [8], in assay [9], in assay [10], in [11], in [13] and in assay [14] was inactive. Moreover, in assay [16], the outcome was inactive.

`Cc1ccc(C)c(-n2cc(CNCCc3cnccn3)c(-c3ccccc3)n2)c1`: the figures for the activation in assay [1], in assay [2] and in [10] were 152% (active), 54% (active) and 40% (active), respectively. Also, the result in [3], in assay [4], in assay [5], in assay [6], in assay [7] and in assay [8] was inactive. Besides, the call in [9], in [11], in [12], in [13], in assay [14] and in [15] was inactive. In addition, in [16], the outcome was inactive.

For the compound `COc1cc(OC)c(CN2CCC(Cc3ccccc3)CC2)cc1Br`, the activation was 121% (active) in [1], 43.5% (active) in assay [10] and 44.9% (active) in assay [12]. Besides, the outcome in assay [2], in assay [3], in assay [4], in [5], in assay [6] and in [7] was inactive. The result in assay [8], in assay [9], in assay [11], in [13], in [14] and in assay [15] was inactive. Moreover, the outcome in assay [16] was inactive.
